Legend:
[1] = target: High affinity nerve growth factor receptor (Homo sapiens) (UniProt P04629); conditions: at 1 µM;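 further: each value is the mean percent inhibition of TRKA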
[2] = target: BDNF/NT-3 growth factors receptor (Homo sapiens) (UniProt Q16620); conditions: at 0.1 µM
[3] = target: BDNF/NT-3 growth factors receptor (Homo sapiens) (UniProt Q16620); conditions: at 1 µM
[4] = target: NT-3 growth factor receptor (Homo sapiens) (UniProt Q16288); conditions: at 0.1 µM
[5] = target: NT-3 growth factor receptor (Homo sapiens) (UniProt Q16288); conditions: at 1 µM
[6] = target: T1, Tyrosine-protein kinase TXK (Homo sapiens) (UniProt P42681); conditions: at 0.1 µM
T1 sequence (whole entry): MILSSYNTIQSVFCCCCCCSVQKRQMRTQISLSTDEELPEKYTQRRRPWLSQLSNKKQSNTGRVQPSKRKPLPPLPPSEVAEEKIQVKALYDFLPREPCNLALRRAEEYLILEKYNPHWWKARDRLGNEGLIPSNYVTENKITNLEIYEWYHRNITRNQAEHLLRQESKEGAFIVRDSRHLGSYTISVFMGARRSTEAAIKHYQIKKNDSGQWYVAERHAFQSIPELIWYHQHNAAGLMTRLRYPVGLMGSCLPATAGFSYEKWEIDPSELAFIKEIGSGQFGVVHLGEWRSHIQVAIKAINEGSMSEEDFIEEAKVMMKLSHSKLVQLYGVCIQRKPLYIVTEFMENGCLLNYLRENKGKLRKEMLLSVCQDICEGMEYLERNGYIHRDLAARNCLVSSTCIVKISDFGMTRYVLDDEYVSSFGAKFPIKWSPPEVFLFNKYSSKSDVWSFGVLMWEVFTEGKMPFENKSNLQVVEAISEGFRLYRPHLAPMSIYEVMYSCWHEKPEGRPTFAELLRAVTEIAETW

[7] = target: T1, Tyrosine-protein kinase TXK (Homo sapiens); conditions: at 1 µM
[8] = target: Non-receptor tyrosine-protein kinase TYK2 (Homo sapiens) (UniProt P29597); conditions: at 0.1 µM;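 further: each value is a mean of the inhibition readings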
[9] = target: T2, Dual specificity protein kinase TTK (Homo sapiens) (UniProt P33981); conditions: at 1 µM;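 further: reported figures are mean TTK inhibition at 1 µM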
T2 sequence (whole entry): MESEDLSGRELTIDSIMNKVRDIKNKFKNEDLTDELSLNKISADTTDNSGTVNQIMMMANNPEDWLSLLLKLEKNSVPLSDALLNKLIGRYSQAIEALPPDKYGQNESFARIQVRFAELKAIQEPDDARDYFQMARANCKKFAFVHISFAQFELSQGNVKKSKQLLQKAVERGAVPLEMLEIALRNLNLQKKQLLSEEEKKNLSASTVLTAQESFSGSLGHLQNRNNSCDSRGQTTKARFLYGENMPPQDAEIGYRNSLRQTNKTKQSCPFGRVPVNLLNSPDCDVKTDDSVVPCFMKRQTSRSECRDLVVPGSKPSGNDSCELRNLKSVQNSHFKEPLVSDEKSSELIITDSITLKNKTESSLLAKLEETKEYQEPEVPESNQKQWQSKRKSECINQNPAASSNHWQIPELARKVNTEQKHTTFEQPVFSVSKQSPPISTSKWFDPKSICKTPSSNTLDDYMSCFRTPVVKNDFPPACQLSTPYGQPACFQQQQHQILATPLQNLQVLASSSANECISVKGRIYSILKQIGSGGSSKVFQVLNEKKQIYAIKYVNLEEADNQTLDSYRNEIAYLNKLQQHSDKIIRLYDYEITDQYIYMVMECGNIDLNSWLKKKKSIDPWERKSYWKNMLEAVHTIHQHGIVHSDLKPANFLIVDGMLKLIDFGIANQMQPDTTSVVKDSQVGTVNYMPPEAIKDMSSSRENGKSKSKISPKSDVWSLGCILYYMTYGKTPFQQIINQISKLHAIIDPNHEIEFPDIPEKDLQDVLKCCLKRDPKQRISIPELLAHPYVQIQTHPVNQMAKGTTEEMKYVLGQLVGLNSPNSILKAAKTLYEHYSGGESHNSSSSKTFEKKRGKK

[10] = target: T3, Aurora kinase A (Homo sapiens) (UniProt O14965); conditions: at 0.1 µM
T3 sequence (whole entry): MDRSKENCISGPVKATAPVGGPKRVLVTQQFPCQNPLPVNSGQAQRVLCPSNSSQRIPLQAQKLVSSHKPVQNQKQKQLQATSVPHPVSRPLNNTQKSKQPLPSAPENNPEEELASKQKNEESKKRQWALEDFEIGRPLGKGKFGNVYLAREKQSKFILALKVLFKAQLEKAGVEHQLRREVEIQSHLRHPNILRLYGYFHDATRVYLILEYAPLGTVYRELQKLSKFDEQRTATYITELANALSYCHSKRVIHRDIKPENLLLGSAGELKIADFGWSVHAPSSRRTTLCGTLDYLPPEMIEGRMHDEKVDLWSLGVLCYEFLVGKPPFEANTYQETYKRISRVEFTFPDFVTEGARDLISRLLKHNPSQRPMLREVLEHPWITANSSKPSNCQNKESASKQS

[11] = target: T3, Aurora kinase A (Homo sapiens); conditions: at 1 µM
[12] = target: Aurora kinase B (Homo sapiens) (UniProt Q96GD4); conditions: at 0.1 µM
[13] = target: Aurora kinase B (Homo sapiens) (UniProt Q96GD4); conditions: at 1 µM
[14] = target: T4, Aurora kinase C (Homo sapiens) (UniProt Q9UQB9); conditions: at 0.1 µM
T4 sequence (whole entry): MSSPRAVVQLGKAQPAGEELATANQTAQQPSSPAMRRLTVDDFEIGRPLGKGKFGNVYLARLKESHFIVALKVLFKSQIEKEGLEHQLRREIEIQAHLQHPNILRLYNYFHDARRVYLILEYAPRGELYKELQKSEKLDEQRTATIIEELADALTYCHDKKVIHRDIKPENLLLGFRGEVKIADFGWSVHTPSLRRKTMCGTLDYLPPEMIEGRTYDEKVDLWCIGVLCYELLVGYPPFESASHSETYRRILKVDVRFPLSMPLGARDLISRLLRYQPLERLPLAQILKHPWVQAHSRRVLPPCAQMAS

[15] = target: T4, Aurora kinase C (Homo sapiens); conditions: at 1 µM
[16] = target: Serine/threonine-protein kinase 10 (Homo sapiens) (UniProt O94804); conditions: at 0.1 µM
[17] = target: Serine/threonine-protein kinase 10 (Homo sapiens) (UniProt O94804); conditions: at 1 µM
[18] = target: T5, Mitogen-activated protein kinase kinase kinase kinase 2 (Homo sapiens) (UniProt Q12851); conditions: at 0.1 µM
T5 sequence (whole entry): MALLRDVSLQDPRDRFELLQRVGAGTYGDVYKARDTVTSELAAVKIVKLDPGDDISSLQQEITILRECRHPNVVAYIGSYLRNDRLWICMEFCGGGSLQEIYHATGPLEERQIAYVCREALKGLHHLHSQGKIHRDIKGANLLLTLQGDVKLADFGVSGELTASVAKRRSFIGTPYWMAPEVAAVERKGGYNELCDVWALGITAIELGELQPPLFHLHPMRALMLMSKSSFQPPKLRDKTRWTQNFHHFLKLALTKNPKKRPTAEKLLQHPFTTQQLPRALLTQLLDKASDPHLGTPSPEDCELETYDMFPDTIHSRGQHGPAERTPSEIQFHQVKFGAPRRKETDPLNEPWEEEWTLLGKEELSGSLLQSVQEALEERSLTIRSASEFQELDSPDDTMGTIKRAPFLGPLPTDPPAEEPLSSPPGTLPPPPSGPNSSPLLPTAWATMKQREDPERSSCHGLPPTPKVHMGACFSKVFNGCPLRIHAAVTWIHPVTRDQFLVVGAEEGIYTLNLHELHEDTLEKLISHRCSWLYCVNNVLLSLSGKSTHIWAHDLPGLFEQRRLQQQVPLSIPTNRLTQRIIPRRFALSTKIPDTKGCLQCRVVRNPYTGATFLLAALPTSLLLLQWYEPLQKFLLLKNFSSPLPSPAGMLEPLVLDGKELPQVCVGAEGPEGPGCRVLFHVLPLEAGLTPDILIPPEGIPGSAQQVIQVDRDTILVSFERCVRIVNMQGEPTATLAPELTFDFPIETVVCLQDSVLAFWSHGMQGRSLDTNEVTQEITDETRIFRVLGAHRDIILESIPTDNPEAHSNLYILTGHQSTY

[19] = target: T5, Mitogen-activated protein kinase kinase kinase kinase 2 (Homo sapiens); conditions: at 1 µM
[20] = target: Mitogen-activated protein kinase kinase kinase kinase 4 (Homo sapiens) (UniProt O95819); conditions: at 0.1 µM
Mitogen-activated protein kinase kinase kinase kinase 4 (Homo sapiens), sequence (O95819 2-1239 limits assumed): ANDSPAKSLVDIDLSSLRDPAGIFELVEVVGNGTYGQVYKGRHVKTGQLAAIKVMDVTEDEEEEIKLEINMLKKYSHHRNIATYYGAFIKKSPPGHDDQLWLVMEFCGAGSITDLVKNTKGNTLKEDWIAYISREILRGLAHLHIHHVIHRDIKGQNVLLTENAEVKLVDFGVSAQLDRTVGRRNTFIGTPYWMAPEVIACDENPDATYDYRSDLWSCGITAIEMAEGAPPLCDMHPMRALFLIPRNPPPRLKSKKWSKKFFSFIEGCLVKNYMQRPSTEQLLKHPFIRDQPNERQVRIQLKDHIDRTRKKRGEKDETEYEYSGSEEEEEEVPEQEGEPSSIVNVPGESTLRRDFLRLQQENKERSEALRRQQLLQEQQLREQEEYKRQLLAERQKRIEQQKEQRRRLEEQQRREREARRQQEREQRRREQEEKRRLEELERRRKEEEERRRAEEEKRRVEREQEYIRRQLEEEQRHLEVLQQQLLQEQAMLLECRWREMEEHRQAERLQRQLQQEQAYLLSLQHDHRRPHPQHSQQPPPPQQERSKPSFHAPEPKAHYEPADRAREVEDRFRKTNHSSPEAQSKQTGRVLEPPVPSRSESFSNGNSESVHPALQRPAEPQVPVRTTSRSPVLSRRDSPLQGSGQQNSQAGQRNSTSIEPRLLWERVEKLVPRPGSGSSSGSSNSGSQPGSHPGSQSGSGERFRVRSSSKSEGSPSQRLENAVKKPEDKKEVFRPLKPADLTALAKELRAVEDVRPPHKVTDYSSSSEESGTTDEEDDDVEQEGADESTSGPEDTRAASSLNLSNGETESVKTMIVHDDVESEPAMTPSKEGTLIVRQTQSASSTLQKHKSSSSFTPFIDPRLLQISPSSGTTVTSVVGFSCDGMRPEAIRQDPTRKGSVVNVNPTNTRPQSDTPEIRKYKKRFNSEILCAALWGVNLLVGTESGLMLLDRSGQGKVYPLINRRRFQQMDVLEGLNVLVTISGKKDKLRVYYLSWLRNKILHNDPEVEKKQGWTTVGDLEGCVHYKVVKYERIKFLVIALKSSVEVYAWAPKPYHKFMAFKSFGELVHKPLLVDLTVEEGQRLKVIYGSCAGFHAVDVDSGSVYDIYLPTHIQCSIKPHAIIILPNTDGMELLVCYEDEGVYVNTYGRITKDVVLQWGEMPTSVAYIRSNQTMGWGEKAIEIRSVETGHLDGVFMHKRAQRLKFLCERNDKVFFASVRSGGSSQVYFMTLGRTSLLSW

BDNF/NT-3 growth factors receptor (Homo sapiens), sequence (Q16620 32-822 limits assumed): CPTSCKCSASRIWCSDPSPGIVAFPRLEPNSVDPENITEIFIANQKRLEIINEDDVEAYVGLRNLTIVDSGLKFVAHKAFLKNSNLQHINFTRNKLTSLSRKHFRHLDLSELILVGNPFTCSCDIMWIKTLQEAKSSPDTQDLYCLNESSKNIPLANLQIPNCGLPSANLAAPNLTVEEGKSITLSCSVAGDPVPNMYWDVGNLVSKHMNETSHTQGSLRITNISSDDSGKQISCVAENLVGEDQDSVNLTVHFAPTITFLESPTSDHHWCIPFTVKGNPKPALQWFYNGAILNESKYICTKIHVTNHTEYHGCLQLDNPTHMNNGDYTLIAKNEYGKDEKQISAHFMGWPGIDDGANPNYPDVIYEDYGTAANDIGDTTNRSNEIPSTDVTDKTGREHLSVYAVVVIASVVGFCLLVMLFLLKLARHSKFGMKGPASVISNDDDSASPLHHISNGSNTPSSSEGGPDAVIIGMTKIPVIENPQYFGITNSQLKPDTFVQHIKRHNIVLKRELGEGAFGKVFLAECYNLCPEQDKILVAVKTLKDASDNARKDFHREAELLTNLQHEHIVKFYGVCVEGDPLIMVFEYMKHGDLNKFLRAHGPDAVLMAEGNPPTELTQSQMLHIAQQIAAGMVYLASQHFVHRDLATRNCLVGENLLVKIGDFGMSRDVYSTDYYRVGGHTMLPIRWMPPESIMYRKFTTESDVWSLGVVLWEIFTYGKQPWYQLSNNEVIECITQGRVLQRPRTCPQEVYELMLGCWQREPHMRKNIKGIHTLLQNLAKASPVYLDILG
Serine/threonine-protein kinase 10 (Homo sapiens), sequence (O94804 whole entry, looked up): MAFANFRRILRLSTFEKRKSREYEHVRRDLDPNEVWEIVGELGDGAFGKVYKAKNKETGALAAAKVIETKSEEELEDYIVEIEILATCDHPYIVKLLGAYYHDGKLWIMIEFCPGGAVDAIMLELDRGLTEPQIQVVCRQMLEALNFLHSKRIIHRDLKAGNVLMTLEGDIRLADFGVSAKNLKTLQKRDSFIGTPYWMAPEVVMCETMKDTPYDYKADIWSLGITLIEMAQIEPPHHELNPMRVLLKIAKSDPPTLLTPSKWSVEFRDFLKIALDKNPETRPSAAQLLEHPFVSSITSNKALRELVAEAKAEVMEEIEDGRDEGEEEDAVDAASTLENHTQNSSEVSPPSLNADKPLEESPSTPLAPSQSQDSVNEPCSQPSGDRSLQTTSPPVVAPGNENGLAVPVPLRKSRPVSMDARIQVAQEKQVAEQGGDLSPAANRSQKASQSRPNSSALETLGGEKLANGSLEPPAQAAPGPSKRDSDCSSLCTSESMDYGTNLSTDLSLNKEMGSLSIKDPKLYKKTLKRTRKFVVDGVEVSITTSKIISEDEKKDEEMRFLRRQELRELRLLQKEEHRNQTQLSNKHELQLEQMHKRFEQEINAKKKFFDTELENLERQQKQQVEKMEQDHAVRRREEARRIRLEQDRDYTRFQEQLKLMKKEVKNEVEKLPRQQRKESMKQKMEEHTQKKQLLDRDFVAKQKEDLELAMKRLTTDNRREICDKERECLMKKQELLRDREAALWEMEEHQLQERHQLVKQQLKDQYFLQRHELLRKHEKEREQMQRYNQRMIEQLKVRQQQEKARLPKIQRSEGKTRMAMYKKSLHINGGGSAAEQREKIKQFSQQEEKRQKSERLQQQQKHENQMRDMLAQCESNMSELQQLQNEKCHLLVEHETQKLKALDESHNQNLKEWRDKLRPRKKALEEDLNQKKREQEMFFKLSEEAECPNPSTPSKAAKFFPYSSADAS
Non-receptor tyrosine-protein kinase TYK2 (Homo sapiens), sequence (P29597 whole entry): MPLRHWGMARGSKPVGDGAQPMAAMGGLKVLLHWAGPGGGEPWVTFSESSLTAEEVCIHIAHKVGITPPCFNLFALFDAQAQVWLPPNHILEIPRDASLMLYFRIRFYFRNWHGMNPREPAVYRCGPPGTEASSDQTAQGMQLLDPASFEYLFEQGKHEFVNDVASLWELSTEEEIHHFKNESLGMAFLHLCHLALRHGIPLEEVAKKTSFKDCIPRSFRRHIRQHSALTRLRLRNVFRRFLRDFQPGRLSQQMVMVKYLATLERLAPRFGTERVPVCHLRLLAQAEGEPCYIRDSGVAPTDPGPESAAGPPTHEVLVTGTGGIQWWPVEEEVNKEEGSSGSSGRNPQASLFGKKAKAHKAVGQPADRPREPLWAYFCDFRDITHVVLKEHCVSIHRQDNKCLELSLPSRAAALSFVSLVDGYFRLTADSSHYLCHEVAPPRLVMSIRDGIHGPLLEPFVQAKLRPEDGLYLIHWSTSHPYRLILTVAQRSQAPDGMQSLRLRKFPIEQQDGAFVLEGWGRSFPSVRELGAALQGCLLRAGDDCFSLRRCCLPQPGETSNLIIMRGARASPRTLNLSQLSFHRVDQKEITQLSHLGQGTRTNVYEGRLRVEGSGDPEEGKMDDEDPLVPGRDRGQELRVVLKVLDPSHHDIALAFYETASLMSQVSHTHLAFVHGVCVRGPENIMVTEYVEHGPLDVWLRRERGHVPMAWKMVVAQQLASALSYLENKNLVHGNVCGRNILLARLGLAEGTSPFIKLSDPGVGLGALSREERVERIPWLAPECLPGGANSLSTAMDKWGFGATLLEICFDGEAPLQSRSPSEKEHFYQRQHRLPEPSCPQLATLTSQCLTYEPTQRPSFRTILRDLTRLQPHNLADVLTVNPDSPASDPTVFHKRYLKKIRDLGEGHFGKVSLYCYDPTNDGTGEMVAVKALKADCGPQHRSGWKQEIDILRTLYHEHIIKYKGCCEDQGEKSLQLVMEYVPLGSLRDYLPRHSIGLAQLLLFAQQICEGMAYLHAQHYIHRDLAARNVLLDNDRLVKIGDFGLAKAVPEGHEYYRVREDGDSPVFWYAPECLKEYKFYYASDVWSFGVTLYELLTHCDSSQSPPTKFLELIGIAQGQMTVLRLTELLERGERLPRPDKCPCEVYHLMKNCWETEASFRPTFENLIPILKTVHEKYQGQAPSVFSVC
High affinity nerve growth factor receptor (Homo sapiens), sequence (P04629 33-796 limits assumed): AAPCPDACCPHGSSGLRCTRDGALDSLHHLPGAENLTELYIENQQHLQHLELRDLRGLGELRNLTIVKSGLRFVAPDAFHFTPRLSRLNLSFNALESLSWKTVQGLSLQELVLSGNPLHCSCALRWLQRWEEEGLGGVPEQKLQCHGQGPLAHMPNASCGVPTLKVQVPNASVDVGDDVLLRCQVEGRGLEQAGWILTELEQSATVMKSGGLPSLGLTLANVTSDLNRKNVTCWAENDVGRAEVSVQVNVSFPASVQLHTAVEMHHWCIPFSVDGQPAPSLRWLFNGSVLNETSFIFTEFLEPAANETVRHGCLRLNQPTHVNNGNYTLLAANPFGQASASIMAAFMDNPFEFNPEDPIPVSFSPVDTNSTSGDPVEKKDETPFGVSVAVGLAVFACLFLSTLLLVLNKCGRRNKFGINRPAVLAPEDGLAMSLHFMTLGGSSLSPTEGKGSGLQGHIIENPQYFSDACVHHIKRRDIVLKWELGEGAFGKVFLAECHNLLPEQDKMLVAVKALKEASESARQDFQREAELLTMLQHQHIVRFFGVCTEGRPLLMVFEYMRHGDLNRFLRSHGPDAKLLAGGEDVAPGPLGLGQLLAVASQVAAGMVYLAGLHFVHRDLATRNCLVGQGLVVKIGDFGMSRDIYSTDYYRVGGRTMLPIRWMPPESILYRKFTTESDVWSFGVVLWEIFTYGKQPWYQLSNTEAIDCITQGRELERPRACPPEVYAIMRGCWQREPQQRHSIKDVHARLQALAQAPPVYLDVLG

SMILES | inhibition [1] | inhibition [2] | inhibition [3] | inhibition [4] | inhibition [5] | inhibition [6] | inhibition [7] | inhibition [8] | inhibition [9] | inhibition [10] | inhibition [11] | inhibition [12] | inhibition [13] | inhibition [14] | inhibition [15] | inhibition [16] | inhibition [17] | inhibition [18] | inhibition [19] | inhibition [20]
Cc1ccc2c(c1)/C(=N/Nc1ccc(S(N)(=O)=O)cc1)C(=O)N2 | 11.8% | 3.81% | 31.2% | 4.95% | 39.2% | 1.24% | 3.92% | 1.2% | 33.2% | 2.87% | 27.8% | 1.05% | 7.36% | 1.16% | 23.6% | 0.32% | 3.53% | 1.01% | 4.98% | 27.3%
Cc1nc(-c2ccccc2)n2nc(NCCCN3CCOCC3)ncc12 | 5.06% | 1.8% | 3.5% | 2.73% | 2.25% | 4.46% | 3.59% | -3.48% | 5.84% | 3.52% | 5.63% | 1.82% | 8.37% | 1.43% | 12.1% | 4.62% | 7.49% | 2.45% | 2.48% | 1.62%
COc1cccc(-n2ncc3c(N/N=C/c4ccc(S(C)(=O)=O)cc4)ncnc32)c1 | 5.3% | 6.69% | 19.3% | 6.62% | 22.3% | 0.02% | 12.4% | -0.06% |  | 6.42% | 28.4% | 9.58% | 42.4% | 0.72% | 12.2% | 6.63% | 16.3% | 0.47% | 0.9% | 16.2%
N#Cc1c(NC(=O)c2ccccc2F)sc2c1CCCC2 | -2.78% | -1.85% | -1.97% | 0.83% | -1.95% | -0.16% | 1.71% | 2.79% | 1.13% | -0.7% | -2.59% | -1.47% | 0.26% | -2% | 0.91% | -0.59% | 4.2% | 1.34% | 2.61% | -1.47%
CC(C)c1ccc2c(c1)NC(=O)/C2=N/Nc1ccc(S(N)(=O)=O)cc1 | 26.1% | 4.87% | 31.5% | 7.71% | 34.9% | 1.51% | 3.5% | 0.63% | 3.55% | 1.5% | 8.05% | 1.3% | 7% | -4.39% | 6.7% | -0.47% | 2.14% | 2.41% | 2.01% | 12.8%
O=S(=O)(CCOCc1ccc(-c2ccc3ncnc(Nc4ccc(OCc5cccc(F)c5)c(Cl)c4)c3c2)o1)c1ccccc1 | 3.9% | 2.42% | 2.72% | 0.35% | 0.31% | -0.26% | 2.63% | -3.63% | 11% | 1.6% | 2.01% | 2.69% | 7.69% | -0.03% | 5.99% | 2.38% | 5.21% | 0.66% | 3.12% | 6.19%
Cc1ccc(O)cc1Nc1ccnc2ccc(S(C)(=O)=O)cc12 | 2.38% | 3.22% | 5.52% | 6.41% | 7.31% | 81% | 83.8% | -1.89% | 10% | 1.96% | 6.17% | 2.16% | 5.99% | 0.93% | -0.69% | 8.9% | 36.7% | 5.18% | 31% | 8.02%
O=C1Nc2ccccc2/C1=C/Nc1ccc2[nH]c(=O)[nH]c2c1 | 53.9% | 26.2% | 72.7% | 26.2% | 74.2% | 6.68% | 7.08% | -6.64% | 38.8% | 6.9% | 52% | 10.8% | 44.7% | 9.06% | 81.9% | 8.73% | 17% | 1.3% | 15.2% | 25.3%
COc1cc(/C=N/Nc2ncnc3c2cnn3C(C)C)ccc1O | 8.39% | 4.28% | 31.4% | 3.32% | 29.1% | 3.5% | 14.1% | 0.13% | 2.81% | 3.73% | 37.7% | 3.34% | 15.5% | 1.77% | 13.8% | 3% | 21.7% | 2.5% | 9.5% | 7.32%
CCS(=O)(=O)c1ccc(OC)c(Nc2nccc(N(C)c3ccc4c(C)n[nH]c4c3)n2)c1 | 11.7% | 5.19% | 14.1% | 4.34% | 17.5% | 1.6% | 26.2% | -6.13% | 11.9% | 4.98% | 6.77% | 3.25% | 7.33% | 6.61% | 28.2% | 43.4% | 83% | 0.17% | 12.7% | 4.51%
O=C1Nc2ccc(-c3cccnc3)cc2C1=Cc1cc(Br)c(O)c(Br)c1 | 12.8% | 2.93% | 12.2% | 4.91% | 24.1% | 2.22% | 6.14% | 0.81% | 7.48% | 15.5% | 88.3% | 4.87% | 16% | 2.6% | 31.7% | 3.55% | 3.51% | 1.24% | 2.93% | 69.3%
Nc1nccc(-c2c(-c3ccc(F)cc3)nn3cc(C(F)(F)F)ccc23)n1 | -4.55% | 0.39% | 0.48% | 0.11% | 1.1% | 0.11% | 6.52% | -4.56% | 4.23% | 0.97% | 1.39% | 1.38% | 0.7% | 1.04% | 0.73% | -0.92% | 3.24% | 2.23% | 1.52% | -0.02%
Nc1nccc(-c2c(-c3ccc(F)cc3)ncn2CCCN2CCOCC2)n1 | 2.15% | 1.18% | 6.6% | 0.23% | 4.59% | 3% | 3.47% | -3.95% | 6.61% | 3.86% | 8.99% | 2.68% | 4.99% | 0.25% | -2.92% | 3.38% | 7.74% | 2.02% | -0.39% | 3.81%
CN1CCN(C(=O)c2ccc(NC(=O)Nc3ccc(N(C)c4ccnc(Nc5ccc(CS(C)(=O)=O)cc5)n4)cc3)cc2)CC1 | 51% | 5.61% | 31.5% | 9.24% | 36.9% | 33.8% | 70.1% | -4.74% | 8.24% | 84.3% | 85.9% | 68.5% | 72.8% | 88.4% | 95.3% | 26.3% | 67.7% | 4.67% | 32.7% | 13%
